Screening data from PubChem BioAssay.
15-hLO-2 inh: qHTS Assay for Inhibitors of 15-hLO-2 (15-human lipoxygenase 2); purified 15hLO-2, xylenol orange hydroperoxide absorbance; hit rate 0.56% among 110,000; Potency, µM (series often up to 57.1 µM), most hits filed as inhibitors; note: nearly all actives have a fitted effect of over 60% in size
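Read-out: hydroperoxide product oxidises ferrous iron, measured as xylenol orange complex via the 573-to-405 nm absorbance ratio after 30 min. Reaction: 50 nM enzyme, 15 min compound preincubation, 45 uM arachidonic acid, 90 min RT, Hepes pH 7.5 with Triton X-100.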
HPGD inh: qHTS Assay for Inhibitors of HPGD (15-Hydroxyprostaglandin Dehydrogenase). purified HPGD, NADH fluorescence kinetic, PGE2 substrate. Potency, µM, usual class: inhibitors. hit rate 4.3% among 150,000. AID 894, 2007; active = well fitted inhibition curve with a large enough effect, not every such curve was filed as active; inconclusive = small, poorly fitted or top-dose-only effect, or another doubt; inactive = no such curve, though single readings can be large or run the other way
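20 nM HPGD preincubated 15 min at room temperature with compound in 50 mM Tris-HCl pH 8, 0.01% Tween 20. Started with 1 mM NAD+ and 30 uM prostaglandin E2; NADH fluorescence (360/450 nm) read 5 times over 30-s intervals, last minus first.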
IMPase Li cell: qHTS Assay for Identifying the Cell-Membrane Permeable IMPase Inhibitors: Potentiation with Lithium | Potency, µM (top dose mostly 59.4 µM), most hits filed as inhibitors | CHO-M1 cells, IP1 TR-FRET (IP-One), carbachol + lithium | hit rate 0.35% among 210,000;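 note: IP1 builds up when IMPase is blocked and the TR-FRET signal falls; nearly all actives have a fitted effect of over 50% in size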
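Lithium-sensitised IP1 accumulation assay; M1-expressing CHO cells treated 30 min at 37C with compound. Competitive antibody detection by time-resolved FRET followed a 10 min room-temperature lysis step.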
PNC inhibitor: High Content Assay for Compounds that inhibit the Assembly of the Perinucleolar Compartment. AID 2417, 2010. hit rate 3.1% among 140,000. PC3M PTB-GFP, PNC prevalence imaging, 16 h; hits give low values. activity change (PNC), negative = inhibition, % at 10 µM;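 active = readout at or below -70, meaning at least 70% loss of cells showing the perinucleolar compartment, a nuclear body marking cancer cells; inconclusive = readout between -30 and a set limit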
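Compounds are pinned in duplicate onto adhered PC3M cells stably expressing GFP-tagged PTB and incubated 16 h at 37 C. Cells are then fixed, nuclei stained with Hoechst, and PNC-positive cells counted.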
ALOX12 inhib: qHTS Assay for Inhibitors of 12-hLO (12-human lipoxygenase). Polyunsaturated fatty acid lipoxygenase ALOX12 (Homo sapiens), P18054. purified 12-hLO, xylenol orange hydroperoxide absorbance. Potency, µM (doses to about 57.1 µM), most hits filed as inhibitors. hit rate 0.12% among 150,000. AID 1452, 2008; note: nearly all actives have a fitted effect of over 55% in size
Target sequence (P18054 whole entry, looked up): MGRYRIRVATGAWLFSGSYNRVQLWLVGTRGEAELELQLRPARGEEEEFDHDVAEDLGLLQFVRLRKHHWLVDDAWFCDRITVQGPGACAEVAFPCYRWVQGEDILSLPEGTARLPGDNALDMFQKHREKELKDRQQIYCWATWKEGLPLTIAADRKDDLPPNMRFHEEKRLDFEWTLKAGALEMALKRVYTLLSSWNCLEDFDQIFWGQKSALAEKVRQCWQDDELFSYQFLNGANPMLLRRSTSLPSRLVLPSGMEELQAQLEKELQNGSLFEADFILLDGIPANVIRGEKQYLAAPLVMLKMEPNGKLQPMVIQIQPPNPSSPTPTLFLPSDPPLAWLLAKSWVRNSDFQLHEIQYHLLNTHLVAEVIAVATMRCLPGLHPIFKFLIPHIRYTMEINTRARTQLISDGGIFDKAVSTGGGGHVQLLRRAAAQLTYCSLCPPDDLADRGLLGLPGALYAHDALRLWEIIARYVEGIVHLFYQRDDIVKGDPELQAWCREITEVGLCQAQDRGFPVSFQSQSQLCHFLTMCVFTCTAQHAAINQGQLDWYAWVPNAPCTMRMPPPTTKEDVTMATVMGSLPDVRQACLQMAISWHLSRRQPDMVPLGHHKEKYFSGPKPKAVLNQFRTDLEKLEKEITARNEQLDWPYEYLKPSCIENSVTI
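Hydroperoxide formation by human 12-lipoxygenase from 40 uM arachidonic acid was followed colorimetrically via ferric-xylenol orange complex, using the 573/405 nm absorbance ratio. Enzyme concentration was 150 nM, with 30 min reaction at room temperature.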
IMPase cell inh: qHTS Assay for Identifying the Cell-Membrane Permeable IMPase Inhibitors; Inositol monophosphatase 1 (Rattus norvegicus), P97697; CHO-M1 cells, IP1 accumulation, HTRF TR-FRET ratio; inhibition (IP1 accumulation), % at 46.1 µM; 120,000 tested, under 10 active; AID 901, 2007; active = well fitted curve in the direction sought with a large enough effect in the signal ratio, not every such curve was filed as active; inconclusive = small, poorly fitted or top-dose-only effect, or a change in a side signal; inactive = no such curve, though single readings can be large or run the other way; the % refers to the signal ratio;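 note: cells stimulated with carbachol in lithium chloride buffer; higher means more IMPase inhibition seen as more IP1 and lower FRET ratio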
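Seeded CHO-M1 cells were dosed with compound at up to 46 uM, stimulated with carbachol for 30 min, then lysed in IP-One detection reagents. Higher IP1 lowers the TR-FRET signal.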
A number is an active result; . = inactive; ? = inconclusive; / = no result given; [ ] = remark or other dose. This is a sample that favours compounds with a hit; in the whole collection about 5.4% have one here. Unless noted, calls come from the whole dose curve; as a rule, active = well fitted curve in the direction sought with a large enough effect; inconclusive = small, poorly fitted or top-dose-only effect, or another doubt; inactive = no such curve, though single readings can be large; an effect the other way counts as inactive or inconclusive.

SMILES | 15-hLO-2 inh | HPGD inh | IMPase Li cell | PNC inhibitor | ALOX12 inhib | IMPase cell inh
Cc1ccn2c(Nc3ccc(C(C)C)cc3)c(-c3cccs3)nc2c1 | / | / | / | / | / | .
Cc1ccc(N=C2NC(=O)S/C2=C\c2ccco2)cc1 | / | 22µM | . | . | ? | .
O=C(O)c1cc(N(Cc2ccccc2O)Cc2cc(O)ccc2O)ccc1O | .[0.0915 µM] | ? | . | / | .[0.00818 µM] | /
CCOc1c2ccc(C(=O)NCCc3ccc(C)cc3)cc2nn1CC | . | ? | . | -113 | . | .
CCCCNc1ccc(S(N)(=O)=O)cc1[N+](=O)[O-] | / | . | . | -113 | . | /
S=C(Nc1ccccn1)Nc1ccccc1Cl | / | / | . | / | / | /
O=S(=O)(c1ccccc1)N1CCC2(CCN(Cc3ccccc3)CC2)CC1 | . | . | . | / | . | /
C=C1C2c3ccccc3C(CC2(C)O[Si](C)(C)C)N1C(=O)OC (centres undefined) | / | . | . | / | .[11.4 µM] | /
COC(=O)c1ccc2c(=O)n3c(nc2c1)SCC(c1ccccc1)=N3 | . | ? | 10µM | . | . | .
CC(=O)Nc1cccc(Oc2ccc3c(c2)C(=O)N(CCC(=O)O)C3=O)c1 | . | 25µM | . | . | . | .
O=C(CNS(=O)(=O)c1ccc2ccccc2c1)OCC(=O)c1ccc(Br)s1 | ? | . | 1.78µM | . | . | ?
Nc1nc(SCCc2ccccc2)c2[nH]cnc2n1 | .[11.4 µM] | ? | . | / | .[11.4 µM] | /
Fc1ccccc1CSc1nnc(-c2cccs2)o1 | . | 28µM | . | . | . | .
C=CCNC(=O)CCCOc1ccc(C)cc1 | . | 7.1µM | . | . | . | .
O=C(CC1=NCCNC(c2ccccc2)C1)c1ccccc1O (centres undefined) | . | 25µM | . | . | ? | .
O=C(CSc1ncc(-c2ccccc2)[nH]1)Nc1ccc(Cl)cc1 | / | / | / | / | / | .
CCOc1ccccc1C1C(C#N)=C(N)SC(N)=C1C#N | . | . | ? | . | . | .
Cc1ccc(S(=O)(=O)NCCCC(=O)C=[N+]=[N-])cc1 | . | . | . | -108.7 | . | .
CCOC(=O)c1c(-c2ccc(Br)cc2)csc1NC(=O)c1ccc(C(C)(C)C)cc1 | / | / | / | / | / | .
Cc1ccc(O)c(N=CC2=C(O)c3ccccc3C2=O)c1 | ? | ? | 10µM | ? | . | ?
CCc1cccc2c1NC(=O)[C@]21[C@@H]2C(=O)N(Cc3ccccc3)C(=O)[C@@H]2[C@@H]2CCCN21 | . | . | . | . | . | .
C=CCn1c(SC2CCOC2=O)nc2sc(C)c(C)c2c1=O (centres undefined) | / | . | . | -80 | . | .
CC(C)=C1C(=O)NN(c2cccc(Cl)c2)C1=O | / | 7.9µM | . | . | . | /
Clc1ccccc1Nc1ncnc2c1nnn2Cc1ccccc1 | . | 22µM | . | ? | . | .
Cc1cc(=O)c2c(O)c3c(O)cc(O)c4c5c(O)cc(O)c6c(O)c7c(=O)cc(C)c8c1c2c(c34)c(c65)c78 | 2.5µM | 8.9µM | 13µM | / | ? | /
CCCn1c(CN2CCCCC2C)nc2c1c(=O)n(C)c(=O)n2C (centres undefined) | . | . | . | -95 | . | .
N#Cc1ccccc1Sc1ccccc1C(=O)OCc1nnc(-c2ccccc2)o1 | . | 8.9µM | . | . | . | .
CCCCCCNC(=O)CC(c1ccccc1)c1cc(Br)ccc1O (centres undefined) | / | 8.9µM | . | . | . | .
COc1ccc(-c2nnc3sc(C(C)N4C(=O)c5ccccc5C4=O)nn23)cc1 (centres undefined) | / | 7.08µM | . | . | . | .
O=C(c1ccccc1)c1ccc2n1CC[C@H]2C(=O)O | . | . | . | / | . | .
